From the supplement of paper PMC6555819

Tests used:
Experiment in all cases: PBM binding z-score (relative to random genomic background probes); higher = stronger binding; sequences stand for … in GC…GCGATTGACAGCGTAGAATGAAGG
[1] = test system: PPARg:RXRa DBDmut IVT, anti-RXR (DBD mutation: RXRa K156A/R161A, NR concentration 270 nM, RXRa partner concentration 90 nM)
Procedure, shortened: (§1)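 Custom Agilent 4×180K protein-binding microarrays carried double-stranded probes. Their 34-nt variable regions held direct-repeat seeds, single-nucleotide variants, half-site ablations and random human genomic background sequences. Arrays were incubated 1 h with ligand-free nuclear receptor dimers in PBS pH 7.4, 2% milk, 0.02% Triton X-100, 1 mM DTT, 0.2 mg/mL BSA and 0.4 mg/ml salmon testes DNA. Antibodies against each partner (one per run) detected binding, and scanned fluorescence was regression-normalized. Binding z-scores use random background probes as reference.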

[2] = test system: PPARg:RXRa IVT, anti-PPARg (NR concentration 270 nM, RXRa partner concentration 90 nM)
Procedure, shortened: as §1

[3] = test system: PPARg DBDmut:RXRa IVT, anti-PPARg (DBD mutation: PPARg1 K132A/R137A, NR concentration 270 nM, RXRa partner concentration 90 nM)
Procedure, shortened: as §1

[4] = test system: PPARg DBDmut IVT, anti-PPARg (DBD mutation: PPARg1 K132A/R137A, NR concentration 270 nM)
Procedure, shortened: as §1

[5] = test system: PPARg homodimer (NR concentration 180 nM)
Procedure, shortened: as §1

[6] = test system: PXR:RXRa (NR concentration 270 nM, RXRa partner concentration 90 nM)
Procedure, shortened: as §1

[7] = test system: PXR homodimer (NR concentration 270 nM)
Procedure, shortened: as §1

[8] = test system: RARa:RXR (NR concentration 270 nM, RXRa partner concentration 90 nM)
Procedure, shortened: as §1

[9] = test system: RARa homodimer (NR concentration 270 nM)
Procedure, shortened: as §1

[10] = test system: RARb:RXRa (NR concentration 270 nM, RXRa partner concentration 90 nM)
Procedure, shortened: as §1

[11] = test system: RARb homodimer (NR concentration 270 nM)
Procedure, shortened: as §1

[12] = test system: RARg:RXRa (NR concentration 270 nM, RXRa partner concentration 90 nM)
Procedure, shortened: as §1

[13] = test system: RARg homodimer (NR concentration 270 nM)
Procedure, shortened: as §1

[14] = test system: RXRa DBDmut IVT, anti-RXR (DBD mutation: RXRa K156A/R161A, NR concentration 90 nM)
Procedure, shortened: as §1

[15] = test system: RXRa homodimer (NR concentration 180 nM)
Procedure, shortened: as §1

[16] = test system: THRa:RXRa (NR concentration 90 nM, RXRa partner concentration 90 nM)
Procedure, shortened: as §1

[17] = test system: THRa homodimer (NR concentration 90 nM)
Procedure, shortened: as §1

[18] = test system: VDR homodimer (NR concentration 270 nM)
Procedure, shortened: as §1

Sequence | PBM binding z-score [1] | PBM binding z-score [2] | PBM binding z-score [3] | PBM binding z-score [4] | PBM binding z-score [5] | PBM binding z-score [6] | PBM binding z-score [7] | PBM binding z-score [8] | PBM binding z-score [9] | PBM binding z-score [10] | PBM binding z-score [11] | PBM binding z-score [12] | PBM binding z-score [13] | PBM binding z-score [14] | PBM binding z-score [15] | PBM binding z-score [16] | PBM binding z-score [17] | PBM binding z-score [18]
GCTCGTAGGACAAGGTCAGAGCTTTGTCCGTAGA | 0.0127 | 1.08 | -1.37 | -1.3 | 0.722 | 1.63 | -0.493 | 2.13 | -1.71 | 3.16 | 2.93 | 2.95 | 3.49 | 0.281 | 2.55 | 2.64 | 0.975 | 0.106
ACTAGTTGGTCAGCTGAAGTCACACACAATTCGG | 0.924 | 0.828 | 0.539 | 0.649 | 0.462 | -0.105 | -0.357 | 0.136 | 0.213 | 0.828 | 0.741 | 0.686 | 0.796 | 0.337 | 0.297 | 0.346 | -0.0517 | 0.0981
ACTAGCAGGCCAAGTTTGAGTCACTCAAACAAAG | 0.376 | 0.193 | -0.678 | 0.262 | -0.297 | -0.433 | -0.248 | -0.0649 | -1.17 | 0.293 | -0.195 | 0.0466 | 0.196 | -0.27 | -0.333 | -0.188 | -0.77 | -0.27
GATACAGGCTCAGCTAGAGGCCAGAGTATGGAAA | -1.07 | -0.379 | -0.391 | -1.01 | -0.531 | -0.951 | -0.872 | -0.733 | -0.86 | -0.294 | -0.469 | -0.109 | -0.0931 | -0.906 | -0.529 | -1.13 | -0.801 | -0.924
CCTAGCAGGCCAATCTGGGGCACTCAAGGCTTGA | 3.51 | 3.96 | -0.514 | -1.4 | -0.431 | -0.51 | -1.01 | -0.273 | -0.87 | 0.323 | 0.233 | -0.125 | 0.0351 | -0.585 | -0.29 | 1.65 | -0.87 | -0.374
CCTAGTTGGGCAAGGTCACACACGCTATAGGTAC | 0.83 | 2.2 | 0.202 | 0.558 | 2.56 | 3.9 | 1.13 | 4.04 | 1.63 | 3.91 | 3.9 | 4.2 | 3.87 | 1.51 | 4.41 | 3.79 | 3.23 | 2.77
TCTGGCAGGCCAGAGGGTCACTCAAGAGGTACGG | 0.0912 | 0.182 | -0.722 | -0.915 | 0.353 | 1.59 | -0.371 | 2 | -0.717 | 2.31 | 2.63 | 2.81 | 1.94 | -0.443 | 2.6 | 1.62 | -0.676 | 0.353
CGAACGAGGGCATGTGTTGATAGCAAATGCCGAT | 2.61 | 1.67 | 0.15 | -0.912 | 0.123 | 0.241 | -0.168 | 0.367 | 0.149 | 1.81 | 0.926 | 1.08 | 1.7 | 2.64 | 0.745 | 1.03 | 0.0176 | 1.44
TGAATGCGGTTATAAGATCAGGGAACGTTGCAAA | -1.13 | 0.042 | 0.512 | 0.235 | 0.329 | -0.103 | 0.0437 | -0.0387 | -0.0517 | 0.025 | -0.46 | 0.175 | 0.239 | -0.906 | -0.0523 | -0.183 | -0.559 | -0.171
GCTGCTAGGTCAGGTTGGTCAGCAAACGGGTACG | 2.74 | 2.2 | -0.864 | -0.495 | 0.7 | 0.33 | -0.684 | 0.7 | -0.687 | 3.25 | 2.84 | 2.72 | 3.54 | 0.377 | 1.03 | 1.92 | 0.409 | 0.182
CCCAGTTGGTCAGGAGGTCACACACCGGATATGA | 0.556 | 3.46 | -0.0435 | -0.356 | 2.74 | 3.97 | 1.3 | 4.22 | 1.81 | 3.79 | 4.41 | 4.87 | 4.25 | -0.0617 | 4.6 | 3.52 | 2.63 | 2.66
CCGACTGGGGCATAAGGTTACTATAAGCCAGCCC | 2.65 | 3.13 | -0.815 | -1.53 | 0.494 | 0.29 | -0.23 | 0.911 | -0.358 | 1.45 | 1.38 | 1.37 | 0.813 | -0.277 | 1.04 | 1.59 | 0.819 | 0.0174
CTTACTGGGCCACGAAAGGTCATTGATTCAGTGA | 7.15 | 7.26 | 1.25 | 0.41 | 3.04 | 5.88 | 2.14 | 5.98 | 0.212 | 4.38 | 4.85 | 5.14 | 4.77 | 1.19 | 5.84 | 4.12 | 1.15 | 1.78
TGAATGAGGATATAAGATCAGGGAACGTTGCAAA | -0.556 | 0.057 | 0.56 | 0.888 | 0.688 | -0.114 | 0.099 | 0.0893 | 0.416 | -0.402 | -0.689 | 0.125 | 0.402 | -0.562 | 0.189 | 0.534 | -0.316 | -0.0248
TCTCGGAGGACACGAAGTTCAGAGCTTTCCAGAG | 1.43 | -0.00253 | -0.707 | -1.05 | -0.195 | 1.39 | 2.87 | 0.555 | -0.518 | 2.36 | 2.07 | 1.17 | 2.04 | 1.08 | 0.47 | 1.72 | 0.372 | 2.38
ATCGAAAGGTCGAGGGGAGTATAGAGAAAGGGAA | 0.44 | 1.72 | 1.88 | 1.27 | 1.83 | 2.27 | 0.897 | 3.24 | 1.45 | 3.97 | 2.84 | 4.18 | 4.21 | 1.4 | 3.94 | 2.05 | 0.272 | 0.958
